From patent US20240200044, “EVOLUTION OF TALENS” (President and Fellows of Harvard College, published 2024)

Biological target: CBX8-directed TALE-omega K59E (synthetic construct, UniProt Q56830 SEQ:41-724, K59E)
Experiment: one_hybrid; versus canonical CBX8 TALE
Details: tags: N-terminal FLAG-NLS, C-terminal RNAP omega; dsDNA, one strand shown

TTCAGGAGGGCTTCGGC
binding signal: 2 fold decrease
